{"source": "PubChem BioAssay (NCATS)", "key": {"[1]": {"assay": "Cell Viability - LYMP2-024 (AID 988);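 note: plate controls were DMSO only for no effect and 92 µM tetraoctylammonium bromide for full effect; nearly all actives have a fitted effect of over 60% in size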", "in_short": "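Cytotoxicity was taken as a decrease in ATP (CellTiter-Glo luminescence) after 24 hr compound exposure at 37 C of LYMP2-024 lymphoblastoid cells, 2500 cells/well. Concentration-response data were fitted to the Hill equation to give AC50.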"}, "[2]": {"assay": "Cell Viability - LYMP2-026 (AID 989); note: % is set by controls: 0 for no effect and ±100 for the full control effect; nearly all actives have a fitted effect of over 50% in size", "in_short": "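Cytotoxicity read as ATP-dependent luminescence (CellTiter-Glo, 30 min room temperature) after 24 h compound treatment at 37 C. LYMP2-026 lymphoblastoid line seeded at 2500 cells/well; AC50 derived by standard Hill equation.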"}, "[3]": {"assay": "Cell Viability - LYMP1-002 - Assay at 24 hr (AID 993); note: % is set by controls: 0 for no effect and ±100 for the full control effect", "in_short": "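qHTS cytotoxicity at 24 h: CellTiter-Glo ATP luminescence in lymphoblastoid line LYMP1-002 incubated with compound at 37 °C. Concentration-response modeled with the Hill equation for AC50; tetraoctylammonium bromide served as positive control.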"}, "[4]": {"assay": "Cell Viability - LYMP1-002 - Assay at 40 hr (AID 994);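 note: 0% = DMSO only and full inhibition = 92 µM tetraoctylammonium bromide; nearly all actives have a fitted effect of over 60% in size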", "in_short": "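Cytotoxicity was read as loss of cellular ATP (CellTiter-Glo luminescence) after 40 hr compound exposure at 37 C of 2500 LYMP1-002 lymphoblastoid cells per well. Concentration-response data were fitted with the standard Hill equation to give AC50.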"}, "[5]": {"assay": "qHTS Assay for Lipid Storage Modulators (AID 1519; calls by dose curve; for activity change, negative = inhibition: % is set by controls: 0 for no effect and ±100 for the full control effect)", "details": "Drosophila S3 cells, BODIPY lipid droplet/cell ratio, laser cytometry, cells loaded with oleic acid", "in_short": "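Cells seeded at 5,000 per well were treated with compounds over a concentration series and loaded with oleic acid (400 uM, as added). Lipid droplet fluorescence (488 nm excitation, 500-530 nm channel) was read by laser-scanning cytometry and normalized to 20 uM Triacsin C.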"}}, "note": "Results filed as inconclusive are left out. Calls of active or inactive are those of the source. Unless noted, calls come from the whole dose curve; as a rule, active = well fitted cell-killing curve with a large enough effect; inconclusive = small, poorly fitted or top-dose-only effect; inactive = flat fitted curve, though single readings scatter."}
{"smiles": "CCN(CC)C(=O)c1cccc(C)c1", "values": [{"measurement": "outcome", "setting": "[1]", "result": "inactive"}, {"measurement": "outcome", "setting": "[2]", "result": "inactive"}, {"measurement": "outcome", "setting": "[3]", "result": "inactive"}, {"measurement": "outcome", "setting": "[4]", "result": "inactive"}, {"measurement": "activity change, negative = inhibition", "setting": "[5]; at 57.5 µM (top of the series)", "result": "7.23% (inactive)"}, {"measurement": "max response", "setting": "[5]; measured here: cell count channel max response", "result": 15.5, "unit": "%"}, {"measurement": "max response", "setting": "[5]; measured here: lipid channel max response", "result": 28.9, "unit": "%"}]}
{"smiles": "FC(F)(F)C(Cl)Br", "note": "(stereo not given)", "values": [{"measurement": "outcome", "setting": "[1]", "result": "inactive"}, {"measurement": "outcome", "setting": "[2]", "result": "inactive"}, {"measurement": "outcome", "setting": "[3]", "result": "inactive"}, {"measurement": "outcome", "setting": "[4]", "result": "inactive"}]}
{"smiles": "CC(=O)Nc1ccc(C(=O)O)cc1", "values": [{"measurement": "outcome", "setting": "[1]", "result": "inactive"}, {"measurement": "outcome", "setting": "[2]", "result": "inactive"}, {"measurement": "outcome", "setting": "[3]", "result": "inactive"}, {"measurement": "outcome", "setting": "[4]", "result": "inactive"}]}
